Assay results taken from ChEMBL document CHEMBL3433997, “St. Jude Leishmania screening dataset” (2016).

Legend:
Format in all cases: functional
[1] = target: Solute carrier family 2, facilitated glucose transporter member 1 (Homo sapiens) (UniProt P11166); test: ST_JUDE_LEISH: Cytotoxicity at 2uM final concentration against transgenic Leishmania Mexicana promastigotes LmGLUT1 that are glucose transport deficient and complemented with the human glucose transporter GLUT1. Activity is measured by DNA content using SYBR green in vitro
Solute carrier family 2, facilitated glucose transporter member 1 (Homo sapiens), sequence (P11166 whole entry): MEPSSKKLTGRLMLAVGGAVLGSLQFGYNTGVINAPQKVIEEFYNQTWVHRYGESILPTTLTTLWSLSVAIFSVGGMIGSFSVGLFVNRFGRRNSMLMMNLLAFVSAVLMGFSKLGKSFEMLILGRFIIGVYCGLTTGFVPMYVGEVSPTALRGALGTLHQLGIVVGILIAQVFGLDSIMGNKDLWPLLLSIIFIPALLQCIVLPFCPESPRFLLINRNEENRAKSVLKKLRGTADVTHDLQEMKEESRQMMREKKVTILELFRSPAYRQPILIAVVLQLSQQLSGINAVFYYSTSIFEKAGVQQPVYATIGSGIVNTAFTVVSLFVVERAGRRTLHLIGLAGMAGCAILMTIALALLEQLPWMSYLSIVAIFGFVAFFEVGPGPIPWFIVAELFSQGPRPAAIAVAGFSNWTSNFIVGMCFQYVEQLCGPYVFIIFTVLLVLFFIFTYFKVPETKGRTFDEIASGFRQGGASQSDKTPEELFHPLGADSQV

[2] = target: Hexose transporter 1 (Plasmodium falciparum) (UniProt O97467); test: ST_JUDE_LEISH: Cytotoxicity at 2uM final concentration against transgenic Leishmania Mexicana promastigotes LmPfHT that are glucose transport deficient and complemented with the Plasmodium falciparum hexose transporter. Activity is measured by DNA content using SYBR green in vitro
[3] = target: Glucose transporter (Leishmania mexicana) (UniProt O61059); test: ST_JUDE_LEISH: Cytotoxicity at 2uM final concentration against transgenic Leishmania Mexicana promastigotes LmGT2 that are glucose transport deficient and complemented with the L. Mexicana glucose transporter 2. Activity is measured by DNA content using SYBR green in vitro

Row | Structure (SMILES) | inhibition [1] [%] | inhibition [2] [%] | inhibition [3] [%]
1 | Cc1cc(-c2cccc(CNC3CCCC3)c2)ccc1S(=O)(=O)NCCN1CCCC1 | 5 | 3.43 | 6.24
2 | Cc1ccnc(-n2c(C)cc(C=C3SC(=Nc4ccccc4)N(Cc4ccco4)C3=O)c2C)c1 | 2.02 | 2.85 | 4.69
3 | O=C(Cn1c(SCc2cccc(F)c2F)cc(=O)c2ccccc21)N(Cc1ccc(-c2ccc(C(F)(F)F)cc2)cc1)C1CCN(CCO)CC1 | -0.08 | -0.44 | -1.32
4 | Cc1ccccc1Cn1ccc2c3c(N)nc(N)nc3ccc21 | 92.7 | 87.7 | 81.9
5 | c1cncc(-c2cccc(CNc3nccc(Nc4ccc(OCCN5CCOCC5)cc4)n3)c2)c1 | 0.48 | 1 | 0.07
6 | O=C(Nc1ccc(-c2ccccc2)cc1)Nc1cccc(Cn2nc(Cl)c(N3CCCNCC3)cc2=O)c1 | 3.71 | 0.49 | 0.24
7 | CCCCCCCNc1cc(C)nc2ccc(OC)cc12 | 16.5 | 9.23 | 12.4
8 | CCOC(=O)c1ccc(N(CCCN(CCCN(c2ccc(C(=O)OCC)cc2)S(=O)(=O)c2ccc(C)cc2)CCc2ccc(O)cc2)S(=O)(=O)c2ccc(C)cc2)cc1 | 2.89 | 2.43 | 1.65
9 | O=C(Nc1nc2cc(S(=O)(=O)NCCCN3CCOCC3)ccc2n1CCCn1ccnc1)c1ccc(Cl)cc1 | 5.51 | 5.43 | 4.2
10 | N=C(N)Nc1nc(-c2cccc(NC(=O)NCCc3c[nH]c4ccc(OCc5ccccc5)cc34)c2)cs1 | 0.6 | 1.4 | 0.56
11 | CCOc1ccccc1C=CC(=O)Nc1ccc2nc(N3CCN(C)CC3)cc(C)c2c1 | 5.87 | 2.96 | 4.24
12 | C=CCOC(=O)N1CCC(CNCc2ccc(-c3ccc(-c4nc5ccccc5[nH]4)s3)cc2)C1 (stereo unspecified) | 5.91 | 6.02 | 5.42
13 | CCCCCNc1nc(Nc2ccccc2C)nc2ccccc12 | 29.1 | 22.7 | 11
14 | O=S(=O)(c1ccc(OCc2ccc(Cl)cc2)cc1)c1cc2c(cc1OCc1ccccc1)CCN(C1CCC1)CC2 | 7.19 | 4.84 | 7.79
15 | COc1ccc(CNC2Cc3ccccc3C2)cc1-c1ccc(OC)c(S(=O)(=O)NCCN2CCCC2)c1 | 1.59 | 1.67 | -1.29
16 | O=C(Nc1ccc(Cl)c(Cl)c1)Nc1cc(C(F)(F)F)ccc1Cl | -0.56 | 1.37 | 1.28
17 | CCCN1CCN(CCCNC(=O)c2cc3c(Cl)nc4ccc(C)cc4c3s2)CC1 | -1.56 | 1.08 | -1.97
18 | CN(C)CCC(O)C=C(c1ccc(Cl)cc1)c1ccc(Cl)cc1 (stereo unspecified) | 9.31 | 7.5 | 4.86
19 | O=C(/C=C/c1ccc(Cl)c(Cl)c1)NCCCCCCN1CCN(C(=O)Nc2ccc(F)c(Cl)c2)CC1 | 13.8 | 11.5 | 14.1
20 | Clc1ccc(-c2cnc3ccc(NCCc4cccnc4)nn23)cc1 | 1.24 | -1.47 | 0.12
21 | Nc1ncc(-c2ccc(F)cc2)cc1-c1nc2ccc(Cl)cc2[nH]1 | 4.48 | 5.54 | 2.11
22 | Cc1cccc2nc(-c3cccc(-c4ccc(NC(=O)c5cnn6cccnc56)cc4)c3)[nH]c12 | 11.4 | 9.77 | 7.27
23 | COc1ccc(C2C(C(=O)Nc3cc(C)ccc3OC)c3ccccc3C(=O)N2C)cc1 (stereo unspecified) | 5.62 | 5.84 | 1.74
24 | COc1ccc(C(=O)N2CCN(c3ccc([N+](=O)[O-])c(NC4CC4)c3)CC2)cc1Br | 14.4 | 14.1 | 12.6

Row | Structure (SMILES) | inhibition [1] [%] | inhibition [2] [%] | inhibition [3] [%]
25 | COCCNCc1ccc(-c2ccc(CNc3ccc4ncccc4c3)cc2)cc1 | 2 | 4.18 | 1.36
26 | COc1ccc(CC2(c3ccc(F)cc3)N=C(N)N(CCCc3cccnc3)C2=O)cc1 (stereo unspecified) | 2.7 | 1.49 | 2.08
27 | Cc1ccc(NC(=O)c2ccc(CN3CCCN(CC4CCCCC4)CC3)cc2)cc1C | 7.66 | 7.13 | 8.98
28 | CCNc1cc(C)nc(Nc2ccc(F)cc2)n1 | 22.3 | 11.9 | 8.37
29 | Cc1noc(C)c1-c1ccc2c(Nc3ccc(C#N)cc3)c(C(N)=O)cnc2c1 | 4.95 | 4.62 | 5
30 | CCc1ccc(C2CCN(CCCCNC(=O)c3ccc(NC(=O)c4ccc(Cl)cc4)cc3)CC2)c(OCC(=O)OC)c1 | -0.04 | 1.79 | 1.25
31 | CN(CCON1C(=N)N=C(N)NC1(C)C)c1ccccc1 | -0.49 | 0.33 | 0.35
32 | CCOC(=O)C1=C(C)NC2=C(C(=O)CC(C)(C)C2)C1c1ccc(Br)cc1 (stereo unspecified) | 1.77 | 0.63 | 0.59
33 | CC[C@H](C)CNC(=O)c1cncc(-c2cccc(CNCCCc3ccccc3)c2)c1 | 4.76 | 3.06 | 4.25
34 | CCCCN1CCN(c2cc(NS(=O)(=O)c3ccc(C(=O)Nc4ccc(C(F)(F)F)cc4)cc3)ccc2OC)CC1 | 3.79 | 5.5 | 0.69
35 | CN(C)S(=O)(=O)n1ncc2c3c(N)nc(N)nc3ccc21 | 0.68 | 1.22 | 0.96
36 | CN(C)CCNC(=O)[C@H](CC1CCCCC1)NC(=O)c1ccc(O)c(-c2ccc(Cl)c(Cl)c2)c1 | 4 | 2.85 | 1.78
37 | COc1cc2nc(Nc3ccc(N4CCOCC4)cc3)nc(N)c2cc1OC | 0.99 | 2.3 | -0.6
38 | Cc1cccc(CNc2nc(C)cc(N[C@@H](Cc3ccccc3)C(=O)NCCOc3ccccc3)n2)c1 | 16.6 | 15.8 | 11.4
39 | COc1ccc(NC(=O)C2c3ccccc3C(=O)N(C3CCCC3)C2c2cccs2)cc1 (stereo unspecified) | 5.7 | 4.78 | 5
40 | O=C(Cc1ccccc1)NC1CCN(c2ccnc3cc(Cl)ccc23)C1 (stereo unspecified) | 2.05 | 2.03 | 3.56
41 | O=C(NC1CCCCC1)N(Cc1ccc(-c2ccc(CNC3CCCC3)cc2)cc1)C1CCN(Cc2ccccc2)CC1 | 1.76 | 3.96 | 5.15
42 | COc1ccc(N2CCN(CCCN3CCN(C(=O)c4ccc(/C=C/c5ccc(Cl)c(Cl)c5)cc4)CC3)CC2)c(OC)c1 | 6.35 | 6.21 | 5.56
43 | CN(C)C(C)(C)CN(Cc1ccc(-c2ccc(C(F)(F)F)cc2)cc1)C(=O)Cn1c(CCc2cccc(F)c2F)nc(=O)c2ccccc21 | 1.52 | 0.48 | 0.79
44 | CN(C)CCCc1cc2c(cc1Cl)CCN2C(=O)Nc1ccc(-c2ccncc2)c2ccccc12 | -2.58 | -1.62 | -3.5
45 | COc1c(C2CCN(CCCCNC(=O)c3ccc(-c4ccc(Cl)cc4)c(OCCN(C)C)c3)CC2)ccc2c1CCCC2 | 9.22 | 14.4 | 18.8
46 | O=C(NCc1ccccc1)OC1CNCCC1c1ccc(C(O)Cc2ccccc2)cc1 (stereo unspecified) | 1.68 | 1.62 | 2.32
47 | O=c1cc(NCCCNCc2cc(Br)ccc2F)[nH]c2ccccc12 | -1.01 | -0.63 | -6.76
